For 65 compounds, inhibition results are on record in PubChem BioAssay AID624330 (Southern Research Specialized Biocontainment Screening …, 2012).

The whole screen tested about 340,000 compounds, of which about 2,100 (0.62%) were called active. The list is a sample of the results. Measured potencies and affinities stand elsewhere. Unmarked numbers belong to inactive results.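 Rule for the calls: active = first-screen hits whose inhibition reached a set limit at any dose in the follow-up dose series; inconclusive = inhibition above the set first-screen limit but never retested; inactive = the rest.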

For this assay, the target named is Rac GTPase-activating protein 1 (Homo sapiens) (UniProt Q9H0H5). Put plainly: MgcRacGAP GTPase-activating activity inhibitors, confirmation, biochemical, ADP Hunter fluorescence, primary and confirmatory (AID 624330).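 Note: fluorescence reports GDP produced by GAP-driven GTP hydrolysis.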 Conditions: MgcRacGAP-stimulated Rac1 GTP hydrolysis, at 30 µM, stronger effect = higher value, GST-tagged Rac1 F28L mutant substrate.
Rac GTPase-activating protein 1 (Homo sapiens), sequence (Q9H0H5 whole entry, looked up): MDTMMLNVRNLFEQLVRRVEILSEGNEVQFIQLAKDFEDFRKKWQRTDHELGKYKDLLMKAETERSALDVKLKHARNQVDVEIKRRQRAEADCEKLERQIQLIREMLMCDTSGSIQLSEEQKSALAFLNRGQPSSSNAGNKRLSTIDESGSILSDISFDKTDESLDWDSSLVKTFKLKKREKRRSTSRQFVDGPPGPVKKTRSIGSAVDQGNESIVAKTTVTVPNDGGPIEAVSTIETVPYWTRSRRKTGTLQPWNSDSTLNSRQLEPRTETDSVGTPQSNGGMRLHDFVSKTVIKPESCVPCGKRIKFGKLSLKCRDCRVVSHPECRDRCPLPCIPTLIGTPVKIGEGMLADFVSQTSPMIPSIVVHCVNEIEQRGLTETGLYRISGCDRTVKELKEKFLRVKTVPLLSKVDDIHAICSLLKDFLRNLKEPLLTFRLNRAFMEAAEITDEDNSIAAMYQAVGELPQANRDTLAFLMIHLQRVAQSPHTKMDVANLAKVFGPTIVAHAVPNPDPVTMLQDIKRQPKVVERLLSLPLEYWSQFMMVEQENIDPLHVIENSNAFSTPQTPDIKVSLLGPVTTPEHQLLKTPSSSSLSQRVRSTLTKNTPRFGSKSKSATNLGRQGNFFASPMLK
Turning to `O=C(NNC(=O)c1cc2ccccc2cc1O)c1cccs1`, the inhibition was 3.14%. On to `Cc1cccc(N2CCN(C(=O)C3CCC(=O)N(Cc4ccccc4F)C3)CC2)c1C` (stereo not given), for which the inhibition is -9.79%. For `CCn1cc(/C=C(\NC(=O)c2ccccc2)C(=O)N2CCOCC2)c2ccccc21`, the inhibition is 9.74%. As to `Nc1no[n+]([O-])c1-c1ccccc1`, the inhibition is 7.71%. Then `CCCC(=O)Nc1cc(-c2nc3ncccc3o2)ccc1Cl`, with 6.17%.

Turning to `O=C(O)CCn1cc(/C=C2/NC(=S)N(c3ccccc3)C2=O)c(-c2ccccc2)n1`, the inhibition is 7.18%. Then `Cc1ccc(-c2nn(CCC(=O)O)cc2/C=C\C(=O)c2ccc(Br)cc2)cc1`, with -9.64%; and `O=C(O)CCn1cc(/C=C2\NC(=S)N(c3ccccc3)C2=O)c(-c2ccc(Br)cc2)n1`, with 0.36%. In the case of `O=Cc1cn(CCC(=O)O)nc1-c1cccc(Br)c1` it was -0.73%; in that of `NC(=S)N/N=C/c1cn(CCC(=O)O)nc1-c1cccc(Br)c1`, 12.2%; in that of `O=C(O)CCn1cc(C(=O)O)c(-c2ccccc2)n1`, 9.41%. Then `Cc1ccc(C2=NN3C(=O)c4ccccc4C3C2)cc1` (stereo not given), with -20.3%; and `COCCC(=O)N1CCCC(C(=O)c2ccccc2SC)C1` (stereo not given), with 1.95%. Take `COc1ccc(-n2nnnc2SCC(=O)Nc2cccc(O)c2)cc1`: the inhibition is 8.11%. In the case of `CCOC(=O)C1(Cc2cccc(OC)c2)CCN(Cc2cccc3cnccc23)CC1` it was -0.92%; in that of `O=C(C=Cc1ccco1)N1CCOCC1`, 8.8%. In the case of `CN(C)c1ccc(C=C2C=C(c3ccccc3)OC2=O)cc1`, the inhibition was -3.66%. Take `Cc1ccc(C=C2C=C(c3ccccc3)OC2=O)cc1`: the inhibition is 11.5%. In the case of `NC(=S)Cc1ccccc1Cl` it was 8.51%; in that of `O=C(O)c1ccc(O)cc1O`, 6.35%; in that of `OC(CCN1CCCCC1)(c1ccccc1)C1C[C@@H]2C=C[C@H]1C2` (stereo not given in full), 0.59%. Then `CCN(CC)Cc1c(O)ccc2cc(-c3nc4ccccc4n3C)c(=O)oc12`, with 2.29%. In the case of `CCc1cc2c(=O)c(-c3nc4ccccc4n3C)c(COCC(=O)O)oc2cc1O` it was 3.02%. Regarding `CCc1cc(-c2n[nH]c(C)c2-c2nc3ccccc3n2C)c(O)c(CN2CCN(C)CC2)c1O`, the inhibition was 1.55%. Then `CCCCn1c(=O)c(CCC(=O)O)nc2ccccc21`, with -3.87%; and `CCOC(=O)C1CCCN(C(=O)c2ccccc2[N+](=O)[O-])C1` (stereo not given), with 3.25%; and `CCCCC/C=C/C1=CC(=O)C[C@H](c2ccc3c(c2)OCO3)C1`, with 5.09%. On to `CN(Cc1ccno1)Cc1cn(Cc2ccccc2)nc1-c1ccc2c(c1)OCO2`, for which the inhibition is 9.52%. In the case of `COc1ccc(CCNC(=O)COC(=O)C2COc3ccccc3O2)cc1` (stereo not given) it was 2.96%; in that of `CC(=O)N1CCN(S(=O)(=O)c2cccc(C(=O)NCCc3ccc(Cl)cc3)c2)CC1`, 5.57%.

Regarding `CCOc1ccc(Oc2ccccc2NC(=O)C2=COCCO2)cc1`, the inhibition was -5.82%. In the case of `OCCCNc1c2ccccc2nc2ccccc12` it was 9.86%; in that of `OCCCNCc1cccc2ccccc12`, -2.77%. Then `COCCCNC(=O)C[C@H]1C[C@H](C(=O)N(C(C)C)C(C)C)[C@@]2(C)c3[nH]c4ccc(Cl)cc4c3CCN2C1=O`, with 4.5%; and `Cc1ccc(S(=O)(=O)NNC(=O)CCC(=O)Nc2ccccc2Cl)cc1`, with 7.64%. As to `C(/CCc1ccccc1)=N\n1cnnc1`, the inhibition is 8.49%. Then `CCN(CC)c1ccc(C(=O)O)cc1`, with -7.19%.

In the case of `O=C(O)c1ccc2c(c1)C(=O)N(Cc1ccco1)C2=O`, the inhibition was -0.17%. Then `O=C1C(=Cc2ccco2)C(=O)c2ccccc21`, with 12.3%; and `O=C(O)c1ccc2c(c1)C(=O)/C(=C/c1ccccc1)C2=O`, with 31.4%; and `Cc1ccc(C(=O)O)cc1-c1ccc(C=C2C(=O)c3ccccc3C2=O)o1`, with 12.9%.

For the compound `Cc1ccc(C=C2C(=O)c3ccccc3C2=O)o1`, the inhibition is 8.39%. Then `O=C(CN(Cc1ccccc1)C(=O)c1csnn1)NCc1ccc2c(c1)OCO2`, with -2.73%; and `CCOc1ncccc1C(=O)OCCCC(=O)c1ccc(Br)cc1`, with 2.15%; and `COc1ccc(-n2c(-c3ccc(Cl)cc3Cl)n[nH]c2=S)c(OC)c1`, with -9.67%. Then `COc1cccc(NC(=S)N(CCc2c(C)[nH]c3ccccc23)Cc2cccs2)c1`, with 6.48%; and `COc1ccc(C(=O)Nc2ccc(C(=O)Nc3nccs3)cc2)cc1[N+](=O)[O-]`, with 10%; and `Fc1ccc(C2=Nc3cccc4cccc(c34)N2)cc1`, with 16.5%. In the case of `CC1=Nc2cccc3cccc(c23)N1` it was -4.86%. Consider `O=C(Nc1ccccc1)NC1(C(=O)N2CCC(O)CC2)CCCCC1`, for which the inhibition is 5.54%.

On to `CCOC(=O)C1CCCN(C(=O)C2CCN(C(=O)Nc3ccccc3)CC2)C1` (stereo not given), for which the inhibition is 4.05%. Turning to `OC1CCN(C(=S)Nc2ccc(Oc3ccccc3)cc2)CC1`, the inhibition was -10.8%. Then `CCOC(=O)C1CCCN(C(=O)Nc2ccccc2)C1` (stereo not given), with 0.14%; and `CCCOCC(O)CCc1n[nH]c(=S)n1-c1ccccc1` (stereo not given), with -1.65%.

`Cc1ccc(C(=O)COc2ccc3ccc(=O)oc3c2)cc1`: the inhibition was 8.86%. Then `Cc1cc(C)n(C(=O)c2ccc(NC(=O)C3COc4ccccc4O3)cc2)n1` (stereo not given), with -9.3%. For the compound `CC(C)c1onc(C(=O)N2CCN(Cc3ccccc3)CC2)c1[N+](=O)[O-]`, the inhibition was -1.76%. Take `CNc1ncnc(Sc2nc(N)nc3nc[nH]c23)c1[N+](=O)[O-]`: the inhibition is -4.52%. In the case of `Nc1nc(SCc2ccccc2)c2[nH]cnc2n1` it was 5.48%. For `COC(=O)c1ccc(C(=O)OC)c(NC(=O)COC(=O)c2ccc(OC)c(OC)c2OC)c1`, the inhibition is -0.19%.

With `COC(=O)c1ccc(/C=C/C(=O)O)cc1`, the inhibition is 14.6%.

In the case of `COC(=O)c1ccc2c(c1)C(=O)/C(=C/c1ccc(O)cc1)O2`, the inhibition was 30.8%. In the case of `C[N+]1=C(/C=C/Nc2ccccc2Cl)C(C)(C)c2ccccc21` it was -5.94%; in that of `COC(=O)c1ccc2nc(C)c(C)nc2c1`, 2.34%.

Consider `COc1ccc(/C=N/Nc2ccc(C(=O)O)cc2)c(OC)c1OC`, for which the inhibition was 5.84%.

For orientation: inhibition means the drop in the measured response relative to a control, in per cent.
